Bioassay records: PubChem BioAssay, ICCB-Longwood Screening Facility, Harvard Medical School
Bm FixLJ act: B. multivorans fixK reporter activation | B. multivorans fixK-promoter GFP reporter, 18 h; stronger effect = higher value | z-score (concentration not given with the values) | 0.3% of 29,000 active;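 active = replicate mean overnight rise in green fluorescent reporter signal, 3 or more SD over negative controls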
Hits are given with their value; – = inactive. The entries come from a sample that favours hits as a whole.

SMILES | Bm FixLJ act
Cc1ccc(NC(=O)c2oc3ccccc3c2NC(=O)Cc2ccccc2)cc1 | –
COc1ccc(OC)c(Nc2nc3ccccc3nc2-n2nc(C)cc2C)c1 | –
COCCN1CCN(C(=O)NC(C)c2ccc3[nH]ccc3c2)CC1 (stereo not given) | –
Cc1cc(C)c(Cn2c3ccccc3c3cnn(CC(=O)NC4CCCCCC4)c(=O)c32)c(C)c1 | –
COc1ccc(NC(=O)CC2C(=O)N(c3ccccc3)C(=O)N2CCC2=CCCCC2)cc1 (stereo not given) | –
CCC(C)n1c(=N)c(S(=O)(=O)c2ccccc2)cc2c(=O)n3ccccc3nc21 (stereo not given) | –
CC(C)c1nc(CN(C)C(=O)c2cnc(N)nc2-c2ccccc2)cs1 | –
COc1ccc(S(=O)(=O)N2CCN(c3cccc(C)c3C)CC2)c2ccccc12 | –
CCCc1noc(CN(C)C(=O)c2cc(OC)c3ccccc3n2)n1 | –
CC(C)c1ccc(/C=C(\C#N)c2nc(-c3ccc(O)cc3)cs2)cc1 | 8.4
Cc1ccc(Cc2ccccc2C(=O)NCCN2CCNC2=O)cc1 | –
Cc1ccc2nc(Nc3cccc(Cl)c3C)c(-n3nc(C)cc3C)nc2c1 | –
Cc1cc(CC2CN(C(=O)c3cc(O)ccc3F)CC2O)on1 (stereo not given) | –
O=C1C2=C(Nc3ccccc3SC2c2ccc(C(F)(F)F)cc2)c2ccccc21 (stereo not given) | –
COc1ccccc1Nc1nc2ccc(Cl)cc2nc1-n1nc(C)cc1C | 3.2
CN(Cc1ccccc1)C(=O)CSc1c2c(nc3ccc(Cl)cc13)CCCC2 | –
CN(CCN1CCCCC1=O)C(=O)c1ccc(N2CCOCC2)cc1 | –
CCCCCn1c(=N)c(S(=O)(=O)c2ccc(C)cc2)cc2c(=O)n3cc(C)ccc3nc21 | –
Cc1nnnn1CCC(=O)NCc1ccc(-n2cncn2)cc1 | –
CN1CCN(CCC2CCCCN2C(=O)c2cnc[nH]2)CC1 (stereo not given) | –
O=C(O)CC1(NC(=O)N2Cc3ccccc3C(O)C2)CCCCC1 (stereo not given) | –
O=C(Cc1ccccc1)Nc1c(C(=O)c2ccccc2)oc2ccccc12 | 3.1
COc1ccc2c(c1)C=C(CNCCCNS(=O)(=O)c1ccc(C)cc1)CO2 | –
O=C(CCCc1nc(-c2cccnc2)no1)N1CC(n2cccn2)C1 | –
CCOc1ccc(OCC)c(S(=O)(=O)N2CCN(c3cccc(C)c3C)CC2)c1 | 3.4
SMILES | Bm FixLJ act
CC(c1ccncn1)N(C)C(=O)C=Cc1cc(CO)cs1 (stereo not given) | –
O=C1CCC2(CCCN(C(=O)c3ccc(F)cc3)C2)CN1CCO (stereo not given) | –
CCCn1ncnc1-c1cccc(C(=O)NCCc2nc(N)cc(=O)[nH]2)c1 | –
Cc1cccc(N2CCN(S(=O)(=O)c3cc(Cl)ccc3Cl)CC2)c1C | –
Nc1ccc(O)cc1C(=O)NC1CCCN(Cc2ccccc2F)C1 (stereo not given) | –
CCc1ccc(OCC(=O)Nc2c(C(=O)c3ccccc3)oc3ccccc23)cc1 | –
CC(C)c1ccc(/C=C(\C#N)c2nc(-c3cc4ccccc4oc3=O)cs2)cc1 | –
O=C(Cn1ncc2c3ccccc3n(Cc3ccc(F)cc3)c2c1=O)NCCC1=CCCCC1 | –
Cc1nc(SCc2cccc(Cl)c2)nc2c1CCCC2 | 3
COc1ccc(/C=C(/C#N)c2nc(-c3ccc(Br)cc3)cs2)cc1 | –
O=C(NCCSc1cn[nH]n1)N1CCCC(Cc2nc3ccccc3[nH]2)C1 (stereo not given) | –
O=C(Cn1ncc2c3ccccc3n(Cc3cccc(Cl)c3)c2c1=O)NC1CCCCCC1 | 23
O=C(CC1C(=O)N(c2ccccc2)C(=O)N1CCC1=CCCCC1)Nc1ccc(F)cc1 (stereo not given) | –
O=C(NCc1cccc(Cl)c1)c1ccc2c(Cl)c3c(nc2c1)CCCC3 | –
CCn1c(CCNC(=O)N(C)Cc2nc(C)cs2)nc2ccccc21 | –
O=C(Cn1ncc2c3ccccc3n(Cc3ccc(F)cc3)c2c1=O)NC1CCCCCC1 | –
Cc1noc(C)c1CCC(=O)NC1C2CCC1CN(C(=O)C1CCCO1)C2 (stereo not given) | –
CCOc1ccc(NC(=O)CC2C(=O)N(c3cccc(C)c3)C(=O)N2CCC2=CCCCC2)cc1 (stereo not given) | 3
Cc1ccc(C)c(Cn2c3ccccc3c3cnn(CC(=O)NCCC4=CCCCC4)c(=O)c32)c1 | –
O=C(Cn1ncc2c3ccccc3n(Cc3cccc(Cl)c3)c2c1=O)NCCC1=CCCCC1 | 13
CCC(C)n1c(=N)c(S(=O)(=O)c2ccc(C)cc2)cc2c(=O)n3cc(C)ccc3nc21 (stereo not given) | 5.7
